# Compound activity deposited in PubChem by National Center for Advancing Translational Sciences (NCATS).
# Most compounds without a hit are left out; they make up all but 11% or so of the library.
# BAZ2B block: BAZ2B (human) inhibition; Q9UIF8; AlphaScreen BAZ2B-H3K14Ac peptide displacement; Potency, µM (series often up to 114 µM), for the others: at the highest dose activity change, negative = inhibition, usual class: inhibitors; 360,000 compounds, 4.4% hits; note: % is set by controls: 0 for no effect and ±100 for the full control effect; nearly all actives have a fitted effect of over 60% in size
#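 Protein-peptide AlphaScreen: BAZ2B 50 nM, b-H3K14Ac 50 nM, 1x PBS pH 7.4 + 0.01% Tween-20. Preincubation 30 min RT; cpd 30 min RT (top 110 uM); beads 20 min RT, light-protected.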
# JMJD2A Tudor inh: JMJD2A Tudor domain (human) inhibition | 390,000 compounds, 4.4% hits | Potency, µM (top dose mostly 114 µM), for inactives: top-dose activity change, negative = inhibition, most hits filed as inhibitors | AlphaScreen JMJD2A-Tudor / H3K4me3 peptide binding | AID 504339; note: % is set by controls: 0 for no effect and ±100 for the full control effect; nearly all actives have a fitted effect of over 50% in size
# HP1b binding inh: blocks HP1-beta chromodomain binding to methylated histone tails | AlphaScreen HP1-beta / biotin-H3K9me3 peptide binding | Potency, µM (titrated, usually from 114 µM), inactives show top-dose activity change, negative = inhibition, actives largely listed as inhibitors | 390,000 compounds, 0.56% hits; note: nearly all actives have a fitted effect of over 70% in size
# Target sequence (P83916 whole entry, looked up): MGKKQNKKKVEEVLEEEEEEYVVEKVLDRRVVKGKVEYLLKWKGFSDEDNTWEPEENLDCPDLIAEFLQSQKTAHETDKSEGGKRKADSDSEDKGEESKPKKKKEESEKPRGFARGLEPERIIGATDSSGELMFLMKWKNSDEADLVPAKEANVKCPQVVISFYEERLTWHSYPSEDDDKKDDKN
#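 AlphaScreen: HP1-beta (50 nM) preformed 30 min with biotin-H3(1-18)K9me3 peptide (50 nM) in PBS pH 7.4, 0.01% Tween-20. Compound added for 30 min at RT, then streptavidin donor/nickel chelate acceptor beads (10 ug/mL) for 30 min.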
# G9a block: blocks human histone lysine methyltransferase G9a. Q96KQ7. G9a H3K9 monomethylation, AlphaScreen, 2 h. Potency, µM (titrated, usually from 102 µM), for inactives: at the top dose activity, negative = inhibition, usual class: inhibitors. 350,000 compounds, 8.8% hits. AID 504332; note: % is set by controls: 0 for no effect and ±100 for the full control effect; nearly all actives have a fitted effect of over 75% in size
# Target sequence (Q96KQ7 913-1193 limits assumed): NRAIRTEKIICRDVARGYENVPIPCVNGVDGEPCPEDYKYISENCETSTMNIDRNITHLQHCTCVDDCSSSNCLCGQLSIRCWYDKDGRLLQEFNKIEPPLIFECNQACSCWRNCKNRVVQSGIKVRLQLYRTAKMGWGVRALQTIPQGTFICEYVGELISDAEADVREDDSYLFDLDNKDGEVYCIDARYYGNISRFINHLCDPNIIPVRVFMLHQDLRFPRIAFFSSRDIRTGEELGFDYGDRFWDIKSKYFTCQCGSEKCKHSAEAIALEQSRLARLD
#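 Using a bead-based AlphaScreen, monomethylated H3K9 product from 2 h room-temperature reactions (G9a 20 nM, peptide 500 nM, SAM 20 uM) was detected with 0.5 ug/mL rabbit anti-H3K9me1 antibody.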
# L3MBTL1 block: inhibitors of human L3MBTL1; Potency, µM (doses to about 57.1 µM), for inactives: top-dose activity, negative = inhibition, hits mostly inhibitors; AlphaScreen L3MBTL1–H3K9me1 peptide binding; 230,000 compounds, 0.66% hits; note: % is set by controls: 0 for no effect and ±100 for the full control effect; nearly all actives have a fitted effect of over 60% in size
#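 AlphaScreen proximity signal between nickel-chelate acceptor and streptavidin donor beads (final 10 ug/mL) reports binding of 50 nM L3MBTL1 to 75 nM biotin-H3 K9me1 peptide; complex incubated with compounds 30 min at room temperature; cefsulodin titration as control.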
# * marks the source's active call; other numbers are inactive results; u = inconclusive; x = no result shown; ! = not confirmed by another sample; [ ] = dose if it differs, or a comment. Calls come from the whole dose curve; as a rule, active = well fitted inhibition curve with a large enough effect; inconclusive = small, poorly fitted or top-dose-only effect; inactive = no such curve, though single readings can be large or run the other way. Potency is the fitted concentration of half-maximal effect.
SMILES,BAZ2B block,JMJD2A Tudor inh,HP1b binding inh,G9a block,L3MBTL1 block
Cc1cccc(-n2c(-c3ccncc3)n[nH]c2=S)c1C,-13%,13µM*,11%,x,4%
O=C(Nc1ccc(-n2cnnn2)cc1)c1cn2ccccc2n1,-7%,-8%,31%,-20%,-1%
CCOc1ccccc1CNC(=O)c1ccc(NC(=O)C2=CSCCO2)cc1,-8%,-9%,11%[57 µM],15%,x
COC(=O)c1ccc(NC2c3ncccc3C(=O)N2Cc2cccs2)cc1 (configuration not stated),-3%,-8%,24%,u,x
CC[C@]12c3[nH]c4cc(-c5ccco5)ccc4c3CCN1C(=O)[C@@H](CC(=O)NCc1ccco1)C[C@@H]2C(=O)N1CCN(C(=O)c2ccco2)CC1,x,u,-25%,x,35µM*
CCOc1cc(/C=C2\C(=O)ON=C2C)ccc1OCc1ccccc1,-25%,-18%,6%,13µM*,2%
N#Cc1nc(COc2ccccc2F)oc1NCCCn1ccnc1,u,u,31%,32µM*,u
Cc1c(CCC(=O)NCc2cccc(Cl)c2)c(=O)oc2c(C)c(O)ccc12,-10%,-20%,25%,6%[59 µM],x
Cc1ccc2c(c1)Sc1c(ccc3ccccc13)N2,40µM*,u,u,u,-23%
O=C(CCN1CCOCC1)NNC(=S)NC(=O)c1ccc(Br)cc1,-37%,u,6%,7.9µM*,0%
Cc1ccc(C)c(-c2ccc(=O)n(C(C)C(=O)Nc3ccccc3C(F)(F)F)n2)c1 (configuration not stated),-3%,-3%,39%,-24%[59 µM],x
Cc1ccnc(NC(=O)c2ccc([N+](=O)[O-])o2)c1,56µM*,-22%,0%,-4%[12.7 µM],-8%
Cc1nnc(C)c2c(C)n(-c3ccc(Cl)c(N)c3)c(C)c12,-33%,u,-9%,56µM*,x
CCCSc1nc2sc3c(c2c(=O)n1-c1ccc(C)c(Cl)c1)CCN(C(C)=O)C3,-18%,-31%,21%,u,x
Cc1ccc(C(=O)CSc2nsc(C)c2C#N)cc1,5%,-20%,-26%,4.5µM*,12%
Nn1c(SCc2cccc3ccccc23)nnc1-c1ccco1,-4%,-30%,4%,15%[2.33 µM],-3%
C/C=C/c1ccc(OCCCCOc2c(OC)cccc2OC)c(OC)c1,42%,29%,129%,49%[59 µM],26%
CCOC(=O)N1CCN(C(=O)c2ccc3oc(CCCc4ccccc4)nc3c2)CC1,-8%,-5%,23%,x,x
CC1(C)CC(=O)C(C(C2=C(O)CC(C)(C)CC2=O)c2ccc(O)c([N+](=O)[O-])c2)=C(O)C1,-32%,-8%,20%,35µM*,-6%
O=C(c1cccc2ccccc12)N1CCN(S(=O)(=O)c2ccccc2)CC1,x,-18%,78%,x,x
COc1ccc(N2CCC(CNC(=S)Nc3c(C)cc(C)cc3C)C2)cc1 (configuration not stated),20µM*,35µM*,7.1µM*,u,x
COc1ccc(CNc2ccnc(-c3ccccc3Cl)n2)c(OC)c1,x,x,x,5%[0.501 µM],x
CCn1c2ccccc2c2cc(CN3CCN(Cc4ccccc4F)CC3)ccc21,16µM*,4µM*,u,2µM*,x
Nc1c(Cl)cc2c(c1Br)Cc1ccccc1-2,x,-8%,9%[57 µM],x,x
Cn1c(=O)n(-c2ccc(F)c(Cl)c2)c(=O)c2sc3ccccc3c21,u,-7%,23%,-28%[59 µM],x
SMILES,BAZ2B block,JMJD2A Tudor inh,HP1b binding inh,G9a block,L3MBTL1 block
CCN(CC)c1ccc(NC(=O)c2cccc(C)c2OC)c(C)c1,35µM*,40µM*,u,3.5µM*,u
CC[N+]1(C)CCC(O)(c2ccc(OC)cc2)C(C(=O)c2ccc(OC)cc2)C1 (configuration not stated),x,89µM*,-5%,x,x
C=CCN(C(=O)c1csnn1)C(C(=O)NC1CCCC1)c1ccc(F)cc1 (configuration not stated),0%,-15%,8%,-5%,x
Cc1cc(/C=C(/C#N)C(=O)O)c(C)n1-c1cccc2ccccc12,u,-33%,-22%,7%[2.33 µM],x
CCc1cccc(CC)c1NC(=O)CNCc1cccs1,56µM*,25µM*,71µM*,35µM*,x
COc1ccc(OCc2cc(C3Nc4ccccc4C(=O)N3Cc3ccccc3)ccc2OC)cc1 (configuration not stated),x,-20%,x,x,x
CCCCN(C)CCCNC(=O)Cn1ncc2c3ccccc3n(Cc3cc(C)ccc3C)c2c1=O,u,-29%,17%,-12%[59 µM],x
CN(C)S(=O)(=O)c1cccc(NC(=O)CNCC2CCCCC2)c1,u,22µM*,-28%,14µM*,0%
CN(CCCC(=O)NC1CC(C)(C)NC(C)(C)C1)S(=O)(=O)c1ccc([N+](=O)[O-])cc1,-4%,-6%,20%,x,13%
Cc1c(C(=O)Nc2ccc3c(c2)OCO3)oc2ccccc12,-3%,-13%,29%,-9%,x
CCc1ccc(-n2nc(C)c3c(C)cc(=O)n(CC(=O)NCc4ccc(C)cc4)c32)cc1,0%,-22%,44%,8%[59 µM],x
Cc1ccc(-c2nn[nH]n2)cc1Cl,89µM*,-5%,25%,50µM*,4%
CC1=NN(c2ccccc2)C(=O)/C1=C/c1c(O)n(-c2ccc(F)cc2)[nH]c1=O,40µM*,28µM*,u,11µM*,-1%
CCn1c(=S)[nH]c2nc3c(cc2c1=O)CCCC3,-2%[57.1 µM],-4%,43%,22%,3%
CC(=O)Nc1ccc2nc(CN3CCC(CO)(CCc4ccccc4)CC3)ccc2c1,-33%,32µM*,10%,-39%,-19%
Cc1oc(/C=N/NC(=O)CN(c2ccccc2Br)S(C)(=O)=O)cc1Br,u,u,-26%,71µM*,-8%
Nc1nc(CN2CCN(c3ccccn3)CC2)nc(Nc2ccc(F)cc2)n1,50µM*,50µM*,22%,u,x
COCCOCC(O)CN1CCN(c2ccccc2)CC1 (configuration not stated),50µM*,13µM*,-26%,u,x
CCC(C)NC(=O)c1cc2n(n1)CCCN(Cc1ccc(C)cc1)C2=O (configuration not stated),-29%,-6%,-4%,-2%[59 µM],x
O=C(Nc1c2c(nn1-c1cccc(Cl)c1)CS(=O)C2)c1ccc2c(c1)OCO2 (configuration not stated),-1%,1%,40%,u,x
CC1CCC(C(C)C)C(OC(=O)Cn2c(-c3ccc(F)cc3)[n+](C)c3ccccc32)C1 (configuration not stated),10%,-18%,7%,25µM*,7%
CS(=O)(=O)c1ccccc1-c1nnc(NC(=O)c2cccc(N3C(=O)CCC3=O)c2)o1,79µM*,2.5µM*,13%,u,-7%
O=C(CCc1nnc2ccc(NCc3ccco3)nn12)N1CCN(c2ccccc2F)CC1,71µM*,u,30%,x,x
C=CCN1C(=O)c2ccc(C(=O)N(CC)CC(=O)Nc3c(F)cccc3F)cc2C1=O,-21%,6%,26%,u,-10%
S=c1[nH]c2ccccc2n2c(=S)[nH]nc12,50µM*,22µM*,19%,1.8µM*,x
Oc1ccc(F)c2cccnc12,16µM*,10µM*,-18%,-4%[59 µM],u
C#CCOCCOCCOCCNc1nc(N2CCN(C(=O)Cn3cc(CCCCN)nn3)CC2)nc(N2CCN(C(=O)[C@H](C)n3cc(CCCN=C(N)N)nn3)CC2)n1,u,x,x,28µM*,-12%
CC1=NN(c2ccccc2)C(=O)/C1=C/c1ccc(Cl)cc1,u,u,u,40µM*,u
